An excerpt weighted towards active compounds, which were near 3.7% of everything screened.
GDH-TPI counter-1 – GDH-TPI coupling enzyme inhibitors, primary screen, artefact control for M. tuberculosis FBA inhibitor project, biochemical, absorbance, full deck | GDH-TPI coupled enzyme counterscreen, NADH absorbance | inhibition, % at 4.8 µM | 1.2% of 360,000 active | AID 588335, 2011; in the data active = inhibition above about 30%
Mtb bLac sens – beta-lactam sensitization of Mtb H37Rv, H37Rv. M. tuberculosis H37Rv growth with meropenem, percent inhibition. inhibition, % at 25 µM. 0.27% of 330,000 active. AID 434955, 2010;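 also: growth measured after seven days incubation then overnight dye step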
UGM FP inh – M. tuberculosis UGM enzyme inhibitors, primary screen, biochemical, fluorescence polarization, single point; purified UGM, fluorescence polarization probe displacement; 0.06% of 320,000 active; inhibition, % at 10 µM; UDP-galactopyranose mutase (Mycobacterium tuberculosis (strain ATCC 25618 / H37Rv)), …; in the data active = inhibition above about 10%, passing the limit was not always enough
FadD28 FP inh – inhibitors of FadD28 bisubstrate probe binding, primary screen, biochemical, fluorescence polarization, single point. Mycobacterium tuberculosis FadD28 fatty-acid-AMP ligase. inhibition, % at 12.5 µM. 0.22% of 360,000 active. AID 588549, 2011; in the data active = inhibition above about 8.5%, passing the limit was not always enough
Rv3671c inh – Rv3671c serine protease inhibitors, primary screen, biochemical, fluorescence polarization, M. tuberculosis H37Rv | 0.048% of 320,000 active | inhibition, % at 5.96 µM | AID 2606, 2010 | P9WHR9; in the data active = inhibition above about 38%;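 also: extracellular domain of Rv3671c used as enzyme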
Mtb FBA inh – Mtb FBA enzyme inhibitors, primary screen, biochemical, fluorescence, strain H37Rv. Fructose-bisphosphate aldolase (Mycobacterium tuberculosis (strain ATCC 25618 / H37Rv)), …. purified M. tuberculosis FBA, fluorescence read-out. inhibition, % at 1 µM. 2.3% of 360,000 active. AID 588726, 2011; in the data active = inhibition above about 27%
Target sequence (P9WQA3 whole entry, looked up): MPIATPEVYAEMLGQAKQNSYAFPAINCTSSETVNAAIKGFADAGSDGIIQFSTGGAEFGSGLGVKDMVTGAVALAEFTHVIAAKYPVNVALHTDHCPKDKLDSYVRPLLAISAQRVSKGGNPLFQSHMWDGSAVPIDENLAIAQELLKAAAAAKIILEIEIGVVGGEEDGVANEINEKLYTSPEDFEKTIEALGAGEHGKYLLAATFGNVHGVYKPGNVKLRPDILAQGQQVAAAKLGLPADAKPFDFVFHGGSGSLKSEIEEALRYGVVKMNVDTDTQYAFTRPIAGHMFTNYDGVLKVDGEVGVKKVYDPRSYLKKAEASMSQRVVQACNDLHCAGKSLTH
Mtb FBA confirm – M. tuberculosis aldolase blockers, biochemical, fluorescence, strain H37Rv, confirmation; shares compounds with Mtb FBA inh; purified M. tuberculosis FBA, fluorescence read-out; inhibition, % at 1 µM; 78% of 5,600 active; AID 651616, 2012; in the data active = inhibition above about 27%
GDH-TPI counter-2 – GDH-TPI coupling enzyme inhibitors, artefact control for M. tuberculosis FBA inhibitor project, biochemical, fluorescence, high throughput; shares compounds with Mtb FBA inh; GDH-TPI coupled enzyme counterscreen; inhibition, % at 1 µM; 81% of 5,600 active; AID 652141, 2013; in the data active = inhibition above about 10%
GDH-TPI dose – GDH-TPI coupling enzyme inhibitors, dose response, artefact control for M. tuberculosis FBA inhibitor project, biochemical, fluorescence, IC50. shares compounds with Mtb FBA inh. GDH-TPI coupled enzyme assay, artifact counterscreen. IC50, µM. 79% of 170 active. AID 652145, 2013
Numbers stand for hits; i = inactive; ? = inconclusive; nt = no result shown; + = active, no number. Unless noted, no rule for the calls is given here.

SMILES | GDH-TPI counter-1 | Mtb bLac sens | UGM FP inh | FadD28 FP inh | Rv3671c inh | Mtb FBA inh | Mtb FBA confirm | GDH-TPI counter-2 | others
O=C(O)c1cccc(-c2csc(C(O)c3ccccc3)n2)c1 (stereo unspecified) | i | nt | nt | i | nt | i | nt | nt
Oc1ccc(/C=N/Nc2nc(N3CCCC3)nc(N3CCCC3)n2)cc1O | i | i | i | i | i | i | nt | nt
Cc1cc(OCC(=O)NCCc2cccc(F)c2)c2c(C)cc(=O)oc2c1 | i | i | i | i | i | i | nt | nt
COCCn1c(/C=C/c2ccccc2)nc2ccccc21 | i | i | i | i | i | 53.1 | i | i
COc1cccc(CN2CCN(S(=O)(=O)c3ccc(Cl)s3)CC2)c1 | i | i | i | i | i | i | nt | nt
Cc1ccccc1NC(=O)Cn1c(C)nc2ccc(N)cc2c1=O | i | i | i | i | i | 61 | i | i | GDH-TPI dose=2.8
COCCNC(=O)/C(C#N)=C/c1c(N2CCN(C)CC2)nc2c(C)cccn2c1=O | i | i | i | i | i | 80.8 | 96.0 | 84.3
CCN(CC)S(=O)(=O)c1ccc(N2CCOCC2)c(NC(=O)COc2ccccc2C)c1 | i | i | i | i | i | i | nt | nt
COCC(=O)N(C)c1nnc(-c2ccccn2)s1 | i | i | i | i | i | 52 | 92 | 69
COc1ccccc1Cn1c(/C=C/c2ccccc2)nc2ccccc21 | i | i | nt | i | i | 64.8 | 97.9 | 76.6
CCc1cc(=O)oc2cc(C)cc(OCC(=O)NC(Cc3ccc(Cl)cc3)C(=O)O)c12 (stereo unspecified) | i | i | i | i | i | 61 | 44 | 43
CC(=O)COc1ccc2c3c(c(=O)oc2c1)CCCC3 | i | i | i | i | i | 70 | 33 | 35
N#CC1(NC(=O)COC(=O)c2cc([N+](=O)[O-])ccc2N2CCOCC2)CCCCC1 | i | i | i | i | i | i | nt | nt
COc1cc(OC)cc(C(=O)NNC(=O)c2nn(C)c(=O)c3ccccc23)c1 | i | i | i | i | i | i | nt | nt
CCOC(=O)Nc1cccc(OCC(=O)Nc2ccc3c(c2)CCC3)c1 | i | i | i | i | i | i | nt | nt
N#Cc1c(-c2ccc(Br)cc2)cc(-c2cccnc2)nc1N | i | i | i | i | i | 28.8 | i | i | GDH-TPI dose=i
COc1ccc(CCNC(=O)c2cc3c(=O)n4cccc(C)c4nc3n(Cc3ccco3)c2=N)cc1OC | i | i | i | i | i | i | nt | nt
CCc1nc2ccc(C(=O)NCCCN3CCCC3=O)cn2c1N(C)CCC(C)C | i | nt | nt | i | nt | i | nt | nt
CCn1c(=O)c2cc(C(=O)NC(C)C)sc2c2ccccc21 | i | i | i | i | i | 44 | nt | +
CCc1sc(C(=O)Nc2ccc3nc(C)sc3c2)cc1C | i | i | i | i | i | i | nt | nt
CCOc1ccc(N2CC(C(=O)Nc3cc(S(=O)(=O)N4CCCCC4)ccc3C)CC2=O)cc1 (stereo unspecified) | i | i | i | nt | i | i | nt | nt
CCN(CC)C(=O)CSc1nc2cc3c(cc2c(=O)n1CCCC(=O)NCc1ccc(OC)cc1)OCO3 | i | i | i | i | i | i | nt | nt
COCCNC(=O)C1(C)CCCN(Cc2sc(C)nc2C)C1 (stereo unspecified) | i | nt | nt | i | nt | i | nt | nt
COCCCNC(=O)/C(C#N)=C/c1c(N2CCN(c3ccc(OC)cc3)CC2)nc2c(C)cccn2c1=O | i | i | i | i | i | i | nt | nt
Cc1cc(OC(C)C(=O)NCc2ccccn2)c2c(C)cc(=O)oc2c1 (stereo unspecified) | i | i | i | i | i | 103 | i | i
SMILES | GDH-TPI counter-1 | Mtb bLac sens | UGM FP inh | FadD28 FP inh | Rv3671c inh | Mtb FBA inh | Mtb FBA confirm | GDH-TPI counter-2 | others
NS(=O)(=O)c1ccc(NC(=O)COC(=O)COc2ccc3ccccc3c2)cc1 | i | i | i | i | i | 42.3 | 55.5 | 37.4
CC(C)Cn1nc(NC(=O)C2CCCO2)c2cc3ccccc3nc21 (stereo unspecified) | i | i | i | i | i | i | nt | nt
COc1ccc(C)cc1NC(=O)n1ncc2cc(Cl)ccc21 | i | i | i | i | i | i | nt | nt
COc1cc2nc(N3CCN(c4cc(C)ccc4C)CC3)nc(N)c2cc1OC | i | i | i | i | i | i | nt | nt
O=C(c1ccccc1)C1(c2ccccc2)OC1c1ccccc1 (stereo unspecified) | i | nt | nt | i | nt | i | nt | nt
CC(=O)C(C)Oc1ccc2c3c(c(=O)oc2c1)CCCC3 (stereo unspecified) | i | i | i | i | i | 40 | + | 146
Cc1ccc(OCC(=O)Oc2ccc(C(C)C)cc2)cc1 | i | i | i | i | i | 29.5 | 183.1 | 130.4
COc1cc(S(=O)(=O)Nc2ccc(C)cc2)ccc1N=Cc1c(C)c(C#N)c(=O)n(C)c1O | i | i | ? | i | i | i | nt | nt
O=C(O)c1ccccc1NC(=O)N1CCOCC1 | i | i | i | i | i | 32 | 112 | 90
CCCCn1c(=N)c(S(=O)(=O)c2ccc(Br)cc2)cc2c(=O)n3cccc(C)c3nc21 | i | i | i | i | i | i | nt | nt
O=C(O)CCNC(=O)COc1ccc2c3c(c(=O)oc2c1)CCCC3 | i | i | i | i | nt | 66 | 40 | 35
N#Cc1c(N)oc(-c2ccco2)c1-c1ccco1 | i | i | i | i | i | 33 | 42 | 26
O=C(CCCN1C(=O)c2cccc3cccc(c23)C1=O)NC1CCS(=O)(=O)C1 (stereo unspecified) | i | i | i | i | i | 40 | 56 | 57
CS(=O)(=O)NN1C(=O)c2ccccc2NC1c1cccs1 (stereo unspecified) | i | i | i | i | i | i | nt | nt
CCCCNc1c(-c2ccc(SC(C)CC)c(OC)c2)nc2ccc(C)cn12 (stereo unspecified) | i | i | i | i | i | 48 | 35 | 27
CCCc1cc(=O)oc2cc(OC3CCCCC3=O)ccc12 (stereo unspecified) | i | i | i | i | nt | 45 | i | 22
COc1ccc([C@H]2CN(Cc3ccccc3)C(=O)[C@@H]2CC(=O)Nc2ccccc2)cc1 | i | nt | nt | i | nt | i | nt | nt
O=S(=O)(NCCS(=O)(=O)N1CCN(c2ccc(F)cc2)CC1)c1ccccc1 | i | nt | nt | i | nt | i | nt | nt
